± gives the standard deviation of the averaged measurements.

The test system of assay [1] is DLD1. The experiment in a line: cell viability (CellTiter-Glo) relative to plate median (fraction of plate median); higher = more viable cells. Conditions: 5 µM; treatment time 24 h; reporter: 7TFP. A digest of the protocol:
(§1)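 On parallel plates, a Tecan F500 reader recorded either firefly luciferase or CellTiterGlo luminescence. The plates held colorectal cancer cells stably transduced with lentiviral TCF/Wnt firefly luciferase reporters (7TFP or TCF4/Wnt), seeded in 384-well format and treated 24 h later with library compounds at a final 5 µM for 24 h. Per-well signals were normalised to the plate median (webcellHTS2, additive, no log transformation), and two independent replicates were averaged.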

The next assay has as its system HCT116. Described as above. Conditions: 5 µM; treatment time 24 h; reporter: TCF4/Wnt. Summed up:
as §1

The subject of assay [2] is SW480. Described as above. Conditions: 5 µM; treatment time 24 h; reporter: 7TFP. A digest of the protocol: as §1
Assay [3] relates to DLD1. The experiment in a line: TCF/Wnt firefly luciferase reporter signal relative to plate median (fraction of plate median); higher = higher Wnt reporter signal. Conditions: 5 µM; treatment time 24 h; reporter: 7TFP. Summed up:
as §1
(In general: Reporter assays use an easily measured gene product as a stand-in for the process of interest.)

For assay [4], the system named is SW480. The assay is described as above. Conditions: 5 µM; treatment time 24 h; reporter: 7TFP. Summed up:
as §1

Take `CCOC(=O)C(=O)C1(C(=O)OCC)Oc2cc(OC)cc(OC)c2C(=O)C1c1ccccc1` (stereo not given): the figures for the cell viability in the assay on DLD1 [1], in the assay on HCT116 and in the assay on SW480 [2] were 0.978 ± 0.03, 0.951 ± 0.23 and 1.01 ± 0.13, respectively. In addition, the results for the “TCF/Wnt firefly luciferase reporter signal” value in the assay on DLD1 [3] and with SW480 [4] were 0.939 ± 0.083 and 1.02 ± 0.069, respectively.
Taken in the same sequence, the figures for `CC(=O)NS(=O)(=O)c1ccc(N)cc1` were 1.07 ± 0.05, 0.978 ± 0.088, 1.05 ± 0.057, 1.01 ± 0.22 and 0.854 ± 0.023.
Take `CCOC(=O)c1c(C)cc(O)c(C=O)c1O`: the cell viability in the assay with DLD1 [1] amounted to 0.945 ± 0.05; in the assay with HCT116 it was 1.08 ± 0.014; with SW480 [2], 0.9445 ± 0.005. Moreover, the “TCF/Wnt firefly luciferase reporter signal” value is 0.865 ± 0.11 in the assay with DLD1 [3] and 0.861 ± 0.11 with SW480 [4].
The like results for `CC(C)(C)CC(C)(C)c1ccc(O)c(Cc2ccc(Cl)cc2Cl)c1` were, in that order, 0.987 ± 0.075, 1.05 ± 0.05, 1.03 ± 0.014, 0.86 ± 0.012 and 0.891 ± 0.11.
Regarding `CS(=O)(=O)Nc1ccc([N+](=O)[O-])cc1Oc1ccccc1`, the cell viability with DLD1 [1] is 1.02 ± 0.021; with HCT116, 0.967 ± 0.089; in the assay on SW480 [2] it was 0.978 ± 0.018. Further, the results for the “TCF/Wnt firefly luciferase reporter signal” value in the assay with DLD1 [3] and in the assay with SW480 [4] were 1.01 ± 0.022 and 0.981 ± 0.028, respectively.
With `COC(=O)CC[C@@H](C)[C@H]1CC[C@H]2[C@@H]3[C@H](O)C[C@@H]4C[C@H](O)CC[C@]4(C)[C@H]3C[C@H](O)[C@]12C`, the cell viability is 0.98 ± 0.0099 in the assay on DLD1 [1], 1.06 in the assay on HCT116 and 1.005 ± 0.0071 in the assay on SW480 [2]. In addition, the “TCF/Wnt firefly luciferase reporter signal” value is 1.21 ± 0.014 with DLD1 [3] and 1.09 ± 0.092 in the assay on SW480 [4].
On to `O=c1c(O)c(-c2ccccc2)oc2cc(O)ccc12`, for which the figures for the cell viability with DLD1 [1], with HCT116 and in the assay on SW480 [2] were 1 ± 0.05, 1.06 ± 0.057 and 1.035 ± 0.0071, respectively. The “TCF/Wnt firefly luciferase reporter signal” value was found to be 1.01 ± 0.044 in the assay on DLD1 [3] and 0.925 ± 0.1 with SW480 [4].
Taken in the same sequence, the figures for `CCC(C)C(NC)C(=O)O` (stereo not given) were 0.959 ± 0.073, 0.923 ± 0.058, 0.946 ± 0.05, 1.01 ± 0.22 and 0.947 ± 0.09.
Regarding `CC1=CC(=O)[C@H]2C(C)(C)CCC[C@]2(C)[C@@]1(O)CCc1ccoc1`, the cell viability came out at 0.976 ± 0.016 in the assay with DLD1 [1], 1.07 ± 0.15 in the assay with HCT116 and 0.998 ± 0.018 in the assay on SW480 [2]. Also, the entries for the “TCF/Wnt firefly luciferase reporter signal” value with DLD1 [3] and in the assay with SW480 [4] were 1.1 ± 0.099 and 0.95 ± 0.043, respectively.
In the case of `CC(CCc1ccc(O)cc1)NCCc1ccc(O)c(O)c1` (stereo not given), the cell viability in the assay with DLD1 [1] is 1.01 ± 0.018; with HCT116 it was 1.06 ± 0.18; in the assay with SW480 [2], 1 ± 0.037. Besides, the “TCF/Wnt firefly luciferase reporter signal” value was 0.928 ± 0.058 in the assay with DLD1 [3] and 1.02 ± 0.088 in the assay with SW480 [4].
Taken in the same sequence, the figures for `O=C(O)C1=CCCNC1` were 1.01 ± 0.061, 1.01 ± 0.037, 1 ± 0.013, 1.13 ± 0.028 and 1.04 ± 0.16.
As to `c1coc(CNc2ncnc3[nH]cnc23)c1`, the figures for the cell viability with DLD1 [1], in the assay on HCT116 and with SW480 [2] were 0.913 ± 0.09, 0.845 ± 0.17 and 0.958 ± 0.04, respectively. In addition, the “TCF/Wnt firefly luciferase reporter signal” value was 0.996 ± 0.1 in the assay with DLD1 [3] and 1.04 ± 0.042 with SW480 [4].
Taken in the same sequence, the figures for `CC(C)=CCC1=C(O)C(=O)c2ccccc2C1=O` were 1.055 ± 0.0071, 1.07 ± 0.064, 1.02 ± 0.028, 1.15 ± 0.092 and 1.04 ± 0.064.
As for `Cc1onc(-c2ccccc2)c1-c1ccc(S(N)(=O)=O)cc1`, the cell viability turned out to be 0.844 ± 0.058 in the assay with DLD1 [1], 1.02 ± 0.03 in the assay on HCT116 and 1.05 ± 0.1 in the assay on SW480 [2]. For the same molecule, the “TCF/Wnt firefly luciferase reporter signal” value in the assay with DLD1 [3] worked out at 0.91 ± 0.044; in the assay on SW480 [4] it was 0.956 ± 0.17.
Turning to `CC[C@@H](C)c1cc(=O)c2c(CO)cc3c(c2o1)C(=O)c1c(O)cccc1C3=O` [Espicufolin], the cell viability with DLD1 [1] is 1.09 ± 0.092; in the assay with HCT116, 1.13 ± 0.057; in the assay with SW480 [2] it was 1.055 ± 0.0071. Besides, the “TCF/Wnt firefly luciferase reporter signal” value was determined as 1.29 ± 0.15 with DLD1 [3] and 1.06 ± 0.057 in the assay with SW480 [4].

The values are drawn from the supplement of paper PMC6522484.
